ATXN2 expr inh – reduces ATXN2 reporter expression in HEK-293 cells; hit rate 0.72% among 360,000; HEK-293 ATXN2-luciferase reporter, luminescence, 24 h; AID 1745845; Potency, µM (series often up to 57 µM), most hits filed as inhibitors; further: nearly all actives have a fitted effect of over 55% in size
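ATXN2-luciferase reporter cells (luciferase flanked by upstream and downstream ATXN2 gene portions) were treated 24 h at 37 °C with compounds at up to 57 uM. SteadyGlo luminescence gave expression; GF-AFC fluorescence gave viability.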
uPA surface inh – inhibitors of cell surface uPA generation; cell surface uPA generation assay, qHTS; hit rate 0.31% among 330,000; Potency, µM (titrated, usually from 38.3 µM), hits mostly inhibitors; AID 540303; active means well fitted inhibition curve with a large enough effect; inconclusive means small, poorly fitted or top-dose-only effect; inactive means no such curve, though single readings can be large or run the other way; tested in mouse RAW 264.7 cells; further: nearly all actives have a fitted effect of over 55% in size
TGFb inhibitor – blocks TGF-b signaling; HepG2 CAGA-GFP TGF-b/SMAD3 reporter, GFP fluorescence, 18 h; TGF-beta stimulated, 500 pg/mL final; hit rate 1.2% among 410,000; Potency, µM (series often up to 46.1 µM), hits mostly inhibitors; further: nearly all actives have a fitted effect of over 65% in size
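Read-out: total well GFP (ex488/em500-530) summed from mean per-cell fluorescence. Cells: HEPG2 CAGA-GFP, 1% FBS DMEM, 18 h at 37 degrees C with 500 pg/mL final TGF-beta. Unstimulated wells served as the full-inhibition control; stimulated DMSO wells = 0%.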
S2 tox – cell viability loss in ATXN counter-screen; hit rate 0.49% among 400,000; S2 cells (HEK-293 line with an ATXN2-luciferase reporter) viability, CellTiter-Fluor protease fluorescence, 24 h; Potency, µM (series often up to 56.7 µM), hits mostly cytotoxic; AID 651635; further: nearly all actives have a fitted effect of over 40% in size
Giardia killer – Giardia lamblia killing. Giardia lamblia trophozoite viability. activity change, % at 7.66 µM, hits read low. hit rate 0.15% among 340,000. AID 540267; in the data active means activity change below about -80%; inconclusive means between about -30% and that limit;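 further: parasites exposed to compound for two days anaerobically before the ATP read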
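Luminescent ATP signal served as the viability read-out, measured 15-30 min after adding ATP detection reagent to trophozoites that had been incubated with compounds for 48 hrs at 37 deg C anaerobically at 100 cells/well.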
HepG2 tox – kills HepG2 cells in TGF-b inhibitor counter-screen. AID 588856. Potency, µM (doses to about 46.1 µM), hits mostly cytotoxic. HepG2 CAGA-GFP viability, ATP luminescence, 18 h. hit rate 0.76% among 410,000
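CellTiter-Glo luminescence gave cytotoxicity after 18 hours at 37 degrees C. The cells were HepG2 CAGA-GFP in 1% FBS DMEM, stimulated with 500 pg/mL TGF-beta after compound addition. %Activity was normalised to no-cell wells (complete cell-killing) and DMSO (no toxicity), and curves were fitted and classified.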
Large screens that a line does not name were inactive; ! = not active in a repeat. A selection: hits, their analogues and other compounds. The true share with any hit is near 2.6%. Unless noted, the call rests on the fitted dose curve; in most records, active means well fitted curve in the direction sought with a large enough effect; inconclusive means small, poorly fitted or top-dose-only effect, or another doubt; inactive means no such curve, though single readings can be large; an effect the other way counts as inactive or inconclusive.

COc1ccccc1Nc1c2c(nc3ccccc13)CCC2	ATXN2 expr inh inconclusive, TGFb inhibitor 18µM, S2 tox inconclusive
O=C(C1CCCCC1)N1CCN(c2ccnc3cc(Cl)ccc23)CC1	ATXN2 expr inh 18µM, S2 tox inconclusive
COc1ccccc1CNS(=O)(=O)c1ccc2c(c1)CC(C)N2C(=O)C1CC1 (stereo not drawn)	TGFb inhibitor inconclusive, S2 tox inconclusive (no result: ATXN2 expr inh)
CCCC(=O)O[C@]1(C(=O)CC)CC[C@H]2[C@@H]3CCC4=CC(=O)CC[C@]4(C)[C@H]3[C@@H](O)C[C@@]21C	none (no result: uPA surface inh, TGFb inhibitor, Giardia killer, HepG2 tox)
CC(=O)Nc1ccc(C(=O)N/N=C/c2cc(Br)cc(Br)c2O)cc1	ATXN2 expr inh 25µM, TGFb inhibitor inconclusive
Cc1ccc(C2=NCCn3c2c2ccc([N+](=O)[O-])cc2[n+]3[O-])cc1	uPA surface inh 0.71µM, TGFb inhibitor inconclusive, Giardia killer inconclusive
[O-][n+]1c2ccccc2c2n1CCCN=C2c1ccc(Cl)cc1	Giardia killer -84
O=C(N1CCN(c2ccccn2)CC1)C(Cl)(Cl)Cl	Giardia killer inconclusive
CCOc1ccc2[nH]c3c(NCCc4ccc(OC)c(OC)c4)ncnc3c2c1	ATXN2 expr inh 18µM, S2 tox inconclusive
CN(C)N=Nc1nc[nH]c1C(N)=O	ATXN2 expr inh inconclusive, uPA surface inh inconclusive
CC(=O)c1cccc(Nc2c3c(nc4ccccc24)CCC3)c1	ATXN2 expr inh inconclusive, uPA surface inh 0.79µM, TGFb inhibitor inconclusive, S2 tox inconclusive
C=CC[C@@H](CC(=O)N(CCO)Cc1ccccc1)C(=O)N[C@H](COC(=O)[C@@H](CC=C)CC(=O)OC(C)(C)C)C(C)(C)C	ATXN2 expr inh inconclusive, S2 tox 28µM
C=CC[C@H](CC(=O)N[C@H](CO)Cc1ccccc1)C(=O)N[C@@H](COC(=O)[C@@H](CC=C)CC(=O)OC(C)(C)C)Cc1c[nH]c2ccccc12	ATXN2 expr inh inconclusive, uPA surface inh inconclusive, TGFb inhibitor 11µM (no result: S2 tox)
c1ccc(-c2csc3ncnc(Sc4nnnn4-c4ccccc4)c23)cc1	TGFb inhibitor 11µM (no result: ATXN2 expr inh, uPA surface inh, S2 tox, Giardia killer)
Oc1ccccc1-c1nc2cnccn2c1Nc1ccc(Cl)cc1	ATXN2 expr inh inconclusive, TGFb inhibitor 6.3µM, S2 tox inconclusive (no result: uPA surface inh, Giardia killer)
NNc1ccc2c(C(F)(F)F)cc(C(F)(F)F)nc2n1	none
C=CC[C@@H](CC(=O)N(CCO)Cc1ccccc1)C(=O)N[C@@H](COC(=O)[C@@H](CC=C)CC(=O)OC(C)(C)C)Cc1c[nH]c2ccccc12	ATXN2 expr inh 35µM, TGFb inhibitor inconclusive, S2 tox 20µM
O=C(NCCC1=CCCCC1)c1ccc(Cl)c(S(=O)(=O)Nc2ccccc2)c1	TGFb inhibitor 13µM
COc1ccccc1N1CCN(c2ccnc3cc(Cl)ccc23)CC1	ATXN2 expr inh 11µM, S2 tox inconclusive
COc1ccc(CCNC(=O)CSc2ccsc2[N+](=O)[O-])cc1OC	Giardia killer -89
Cc1cnc(-n2ncc(C(=O)NCc3ccccn3)c2C2CC2)nc1-c1cccs1	none (no result: ATXN2 expr inh, uPA surface inh, TGFb inhibitor, Giardia killer, HepG2 tox)
CCc1ccc(CNC(=O)CCCn2ccc3cc(S(=O)(=O)N4CCCC4)ccc32)cc1	ATXN2 expr inh inconclusive, TGFb inhibitor inconclusive, S2 tox 13µM (no result: uPA surface inh, Giardia killer)
COc1ccc(C(=O)Nc2ccccc2-c2nc3ccccc3s2)cc1OC	none (no result: uPA surface inh, Giardia killer)
O=C(NCc1ccco1)c1ccccc1-c1nc(-c2ccccc2)no1	HepG2 tox 2µM (no result: uPA surface inh)
Cc1ccccc1NC(=S)NCc1ccc2c(c1)cc(C)n2C	ATXN2 expr inh inconclusive, uPA surface inh inconclusive, TGFb inhibitor 11µM, S2 tox inconclusive
COc1ccc(/C=N/n2c(SC)nnc(C(C)(C)C)c2=O)cc1OC	none
CC(=O)O[C@H]1CC[C@@]2(C)C(CCC3C2CC[C@]2(C)OC(=O)CCC32)C1 (stereo partly drawn)	none
CCOc1ccc(CNC(=O)Cn2ccc3cc(S(=O)(=O)N4CCCCCC4)ccc32)cc1	uPA surface inh 1µM
COc1ccc(C(=O)NC(=S)Nc2cccc(S(=O)(=O)N3CCOCC3)c2)cc1	none
CCC(=O)Nc1c(S(=O)(=O)c2ccc(C)cc2)c2nc3ccccc3nc2n1C(C)c1ccccc1 (stereo not drawn)	TGFb inhibitor inconclusive
COc1cccc(NC(=O)CSc2nc3c(sc4ccccc43)c(=O)n2CCN(C)C)c1	TGFb inhibitor inconclusive
CCn1c(=O)c(C(=O)Nc2ccccc2)c(O)c2ccccc21	none
O=C(COc1ccccc1)N(Cc1cccnc1)c1nc2c(F)cccc2s1	TGFb inhibitor inconclusive (no result: ATXN2 expr inh, uPA surface inh, S2 tox, Giardia killer)
COC(=O)C1=C(C)NC(=S)NC1c1ccc(OCC(=O)N2CCCCC2)c(OC)c1 (stereo not drawn)	none
COc1ccc(S(=O)(=O)c2c(SC)nn(CC(=O)Nc3ccc(C)c(Cl)c3)c2N)cc1	ATXN2 expr inh inconclusive, TGFb inhibitor 7.1µM, S2 tox inconclusive (no result: uPA surface inh, Giardia killer)
CCc1ccccc1NC(=O)Nc1nnc(N(CC)c2ccccc2)s1	TGFb inhibitor inconclusive (no result: ATXN2 expr inh, uPA surface inh, S2 tox, Giardia killer)
CCc1nc2cc(C(=O)N[C@H]3CCCCNC3=O)cc(NC(=O)c3ccccc3OC)c2n1C	none (no result: ATXN2 expr inh, uPA surface inh, TGFb inhibitor, Giardia killer, HepG2 tox)
Cc1ccccc1-c1noc(-c2ccc(N3CCN(C)CC3)c([N+](=O)[O-])c2)n1	TGFb inhibitor inconclusive (no result: uPA surface inh, Giardia killer)
OCCC1CN(Cc2nc(-c3ccc(F)cc3)cs2)CCN1CCc1ccccc1 (stereo not drawn)	ATXN2 expr inh inconclusive
CCN(CC)S(=O)(=O)c1cccc(NC(=O)CC2CCCC2)c1	none
O=S(=O)(N=C1C=CC(=NS(=O)(=O)c2ccccc2)c2ccccc21)c1ccccc1	TGFb inhibitor inconclusive (no result: ATXN2 expr inh, uPA surface inh, Giardia killer)
Cc1cccc2sc(N(Cc3cccnc3)C(=O)CCc3ccccc3)nc12	TGFb inhibitor 11µM (no result: ATXN2 expr inh, uPA surface inh, S2 tox, Giardia killer)
O=C(CCOc1ccccc1)N(Cc1cccnc1)c1nc2c(F)cccc2s1	TGFb inhibitor 16µM (no result: ATXN2 expr inh, uPA surface inh, S2 tox, Giardia killer)
O=C(N/N=C/c1ccc(O)c2ncccc12)c1cccc(Br)c1	ATXN2 expr inh inconclusive, TGFb inhibitor 13µM, S2 tox inconclusive

Screening data (PubChem BioAssay)
